Drawing on PubChem BioAssay (EPA / NIEHS), this text covers outcome and AC50 for 10 compounds.

Records with an inconclusive call do not appear. Calls of active or inactive are those of the source. How the source made its calls: active means hit-call score of the fitted dose curve at least 0.9, where 1 is the maximum; inconclusive means response in the unintended direction; inactive means score below 0.9.

This assay in a line: ACEA_ER_80hr: ACEA Biosciences xCELLigence Real-Time Cell Analysis on Estrogen Receptor Agonism for Proliferation (AID 2282667). Particulars: T47D proliferation, impedance (xCELLigence), 80 h. The method, boiled down: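 Estrogen-driven proliferation is captured as electrode impedance in T47D cells 80 h after compound addition. Test articles ran at 8 concentrations, 1:4 dilutions from 100 uM final, in two replicate plates.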
With `CCCOC(=O)CC`, the call was inactive.

`CCCC[N+](C)(CCCC)CCCC`: the call was inactive. With `CCCCCCOC(C)=O`, the result was inactive. For the compound `CC1=CCC(C(C)(C)O)CC1` (stereo not given), the compound was called inactive. As to `CCCCCCCCOC(=O)c1ccc(O)cc1`, the AC50 is 521 nM (active). Take `CC(=O)OC(C)(C)C`: the outcome was inactive. Take `CCCCCCCCCCCCCC(=O)OCC`: the outcome was inactive.

In the case of `COc1ccc(C(C)=O)cc1`, the AC50 was 26.7 nM (active). For `CCCCCc1cccc(=O)o1`, the compound was classed as inactive.

For the compound `CC(=O)OCC=C(C)CCC=C(C)CCC=C(C)C`, the result was inactive.
